# Measurements taken from PubChem BioAssay AID624354 (Sanford-Burnham Center for Chemical Genomics, 2012).
# Hit rate of the full screen: of about 360,000 compounds, about 3,800 (1.1%) were called active. The sample holds actives, similar compounds and a random draw of the others, so the mix is not that of the screen. A number with no mark means an inactive call.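 How the source made its calls: active means compounds causing at least 50% loss of cell viability in the single-dose screen, relative to plate controls; inactive means the rest.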
# Test: viability loss with TRAIL in NB7+C8 cells, primary screen, TRAIL sensitizer project, cell-based, ATPlite luminescence (AID 624354)
# Conditions: at 10 µM, stronger effect = higher value
row,SMILES,"inhibition (viability loss, TRAIL sensitization)"
1,COc1cccc(NC(=O)CN(C)C(C)C(=O)Nc2ccc(C#N)cc2)c1 (stereo not drawn),-8.39%
2,CC(C)OC(=O)c1ccc(NCc2cc(O)ccc2O)cc1Cl,78.8% (active)
3,Cc1ccc(-c2nc3ccc(Br)cn3c2Cc2ccccc2C(F)(F)F)cc1,12.7%
4,Cc1ccc(C(=O)NC(C)C(c2cccs2)N2CCOCC2)cc1C (stereo not drawn),-23.4%
5,Cn1nc(C(C)(C)C)c(NC(=O)c2sccc2Cl)c1C(C)(C)C,15.6%
6,CCN1CCCC1CNC(=O)Cn1cnc2ccc(S(=O)(=O)N3CCC(C)CC3)cc2c1=O (stereo not drawn),3.92%
7,COc1ccc(-c2ccnc(SCC(=O)N3CCOCC3)n2)cc1,28%
8,Cc1nc(N2CCCC2C(=O)O)c2oc3ccccc3c2n1 (stereo not drawn),-12.2%
9,CC(C)(C)OC(=O)C[C@H]1C/C=C\C[C@@H](CC(=O)N[C@H](CO)Cc2ccccc2)C(=O)NC[C@@H](c2ccccc2)OC1=O,-2.43%
10,O=C(Nc1cccc(C(F)(F)F)c1)c1ccc(N2CCNCC2)c([N+](=O)[O-])c1,35.7%
11,Cc1[nH]n(-c2ccccc2)c(=O)c1/C=N/NC(=O)c1ccoc1C,53.8% (active)
12,COc1cccc(C(=O)N/N=C(\C)c2cccc(NC(=O)c3ccc(F)cc3)c2)c1OC,16.9%
13,COc1ccc(Cl)cc1NC(=O)CN(C)C(=O)c1cn(-c2ccccc2)nc1-c1cccs1,21.4%
14,CCOc1ccc(Br)cc1S(=O)(=O)Nc1ccc(C(=O)OC(C)C(=O)N(C)c2ccccc2)cc1 (stereo not drawn),9.56%
15,Cn1c(-c2ccco2)nc2cc3ccccc3cc21,89.4% (active)
16,O=C(CSc1c2c(nc3ccc(Cl)cc13)CCCC2)NCc1ccco1,7.83%
17,N#CCCC(C#N)(c1cccnc1)N1CCOCC1 (stereo not drawn),-12.1%

row,SMILES,"inhibition (viability loss, TRAIL sensitization)"
1,O=c1c(-c2ccc(Cl)cc2)[n+]([O-])c2ccccc2n1OCc1nc2ccccc2[nH]1,-24.1%
2,O=C(COC(=O)c1c(Cl)cccc1Cl)Nc1cccc(S(=O)(=O)NC2=NCCCCC2)c1,-2%
3,O=C(Nc1ccc(OC(F)(F)F)cc1)c1ccc2c(c1)no[n+]2[O-],86.8% (active)
4,COc1ccc(C2c3c(C)nn(-c4ccccc4)c3NC(=O)N2c2ccccc2)cc1 (stereo not drawn),-5.29%
5,CCOc1cc(N2CCOCC2)c(OCC)cc1NC(=O)C1=NN(c2cccc(C)c2)C(=O)CC1,3.1%
6,O=C(CN1C(=O)NC(Cc2ccccc2)(Cc2ccccc2)C1=O)NCC1CCCCC1,-33.8%
7,Cc1ccccc1OCC(=O)NCC(=O)OCC(=O)c1ccc2ccccc2c1,-20.2%
8,Cc1ccc(N(Cc2cc(=O)[nH]c3ccccc23)C(=O)CCl)cc1,92.9% (active)
9,O=C(CNC(=O)c1cc(=O)[nH]c2ccccc12)Nc1ccc(F)c(F)c1,-6.89%
10,CCOC(=O)c1sc(NC(=O)CSc2nc(O)c(Cc3ccccc3)c(=O)[nH]2)nc1C,-1.62%
11,CCN(CC(=O)Nc1c(F)cccc1F)C(=O)C1CCC1,-2.6%
12,COc1ccc(NC(=O)c2cc(=O)[nH]c3ccccc23)cc1S(=O)(=O)N1CCOCC1,-0.328%
13,O=C(CN1C(=O)c2ccccc2S1(=O)=O)N1CCc2ccccc21,61.8% (active)
14,COC(=O)c1ccc(COC(=O)c2cnc(Cl)c(Cl)c2)cc1,1.15%
15,CCC(CC)c1nnc(NS(=O)(=O)Cc2ccccc2)s1,-5.15%
16,CCOC(=O)C1CCCN(C(=O)c2sc3nc(C)nc(N4CCOCC4)c3c2C)C1 (stereo not drawn),15.8%
